Test results taken from the antibiotic and cytotoxicity screens of Wong et al. (2023).
The whole screen tested about 39,000 compounds, of which about 3,300 (8.5%) were called active. The sample as a whole holds a higher share of actives than the screen did.

tested on: HepG2; test: cytotoxicity call (relative viability < 0.9); conditions: 10 µM

Compound	cytotoxicity call
Cc1noc(C)c1NC(=O)N(C)C[C@@H]1Oc2cc(C#CCN(C)C)ccc2S(=O)(=O)N([C@@H](C)CO)C[C@H]1C	inactive
CN1CCCC1CCOC(C)(c1ccccc1)c1ccc(Cl)cc1.O=C(O)C=CC(=O)O (centres undefined)	active
Cc1cccc(S(=O)(=O)N2C[C@H](O)COC[C@H]3O[C@H](CC(=O)NCCCN4CCOCC4)CC[C@@H]32)c1	inactive
O=C(O)c1cc(O[C@@H]2O[C@H](CO)[C@@H](O)[C@H](O)[C@H]2O)c2ccccc2c1O	inactive
CC(=O)NCC(=O)N1Cc2nccn2C[C@H](Cn2nc(C)nc2C)C1	inactive
CO[C@@]1(C2=NCCN2)COc2ccccc2O1	inactive
O=C(C[C@@H]1CC[C@H]2[C@@H](COC[C@@H](O)CN2Cc2ccccc2F)O1)N[C@@H]1CCN(Cc2ccccc2)C1	inactive
NCC(=O)OCc1ccccc1	inactive
CC1(C)CCC(c2ccc(Cl)cc2)=C(CN2CCN(c3ccc(C(=O)NS(=O)(=O)c4ccc(N[C@H](CCN5CCOCC5)CSc5ccccc5)c(S(=O)(=O)C(F)(F)F)c4)cc3)CC2)C1	active
O=C(C[C@@H]1CC=CCCC(=O)OC[C@H](Cc2c[nH]c3ccccc23)NC1=O)N[C@@H](CO)Cc1ccccc1	inactive
O=C([O-])C(O)C(O)C(O)C(O)C(O)CO.O=C([O-])C(O)C(O)C(O)C(O)C(O)CO.[Ca+2] (centres undefined)	inactive
COc1ccc2c3c(n(c2c1)C)[C@H](CO)N(C[C@]13CN(CC2CCOCC2)C1)C(=O)c1ccc(cc1)F	inactive
CN1CCC[C@H]1CCO	inactive
C[C@@H]1CN([C@@H](C)CO)C(=O)c2cccc(NC(=O)CCCCCC(=O)Nc3ccccc3N)c2O[C@@H]1CN(C)C(=O)Nc1ccc(C(F)(F)F)cc1	inactive
CN(C)C(=O)CN1C[C@]23CN(Cc4cnn(C)c4)C[C@@H](C[C@@H]2S1(=O)=O)O3	inactive
COc1cccc(S(=O)(=O)Nc2ccc3c(c2)[C@H]2C[C@H](CC(=O)N4CCCCC4)O[C@H](CO)[C@H]2O3)c1	inactive
C[C@H](CO)N1C[C@H](C)[C@@H](CN(C)CC2CCCCC2)Oc2ccc(NS(=O)(=O)c3cn(C)cn3)cc2C1=O	inactive
O=C1N(Cc2ccccc2)Cc2ccccc2C[C@@]12N=C(c1ccc(OCCCO)cc1)O[C@H]2c1ccccc1	active
O=C(O)[C@@H](O)c1ccccc1	inactive
C[C@@H]1CCCCO[C@@H](CN(C)C(=O)NC2CCCCC2)[C@H](C)CN([C@@H](C)CO)C(=O)c2cc(NC(=O)c3ccncc3)ccc2O1	inactive
C[C@H](CO)N1C[C@H](C)[C@H](CN(C)CC2CCCCC2)Oc2ccc(NC(=O)Nc3cccc4ccccc34)cc2CC1=O	inactive
C[C@@H]1CN([C@@H](C)CO)C(=O)c2cc(-c3ccc(C(=O)N(C)C)cc3)cnc2O[C@@H]1CN(C)C(=O)c1cccnc1	inactive
Cc1noc(C)c1S(=O)(=O)N(C)C[C@H]1Oc2ccc(NS(=O)(=O)c3ccc(Cl)cc3)cc2CC(=O)N([C@@H](C)CO)C[C@@H]1C	inactive

Compound	cytotoxicity call
C[C@@H]1CCCCO[C@H](CN(C)CC2CC2)[C@H](C)CN([C@@H](C)CO)C(=O)c2cc(NS(=O)(=O)c3cn(C)cn3)ccc2O1	inactive
O=C(C[C@@H]1CC[C@H]2[C@@H](COC[C@H](O)CN2C(=O)Nc2ccc(F)cc2)O1)NCCCN1CCOCC1	inactive
COc1ccc(NC(=O)Nc2ccc3c(c2)CC(=O)N([C@H](C)CO)C[C@@H](C)[C@@H](CN(C)S(=O)(=O)c2cn(C)cn2)O3)cc1	inactive
C[C@@H]1CN([C@H](C)CO)C(=O)c2cccc(NC(=O)NC3CCCCC3)c2O[C@H]1CN(C)C(=O)Nc1ccc(C(F)(F)F)cc1	active
CCOC(=O)C1=C(C)NC(C)=C(C(=O)OC)C1c1cccc([N+](=O)[O-])c1 (centres undefined)	inactive
C[C@@H]1CCCCO[C@H](CN(C)C(=O)Nc2cccc3ccccc23)[C@@H](C)CN([C@H](C)CO)C(=O)c2cc(NS(=O)(=O)c3ccccc3)ccc2O1	inactive
COc1ccc([Si](C)(C)[C@@H]2[C@@H](CC(=O)N3Cc4ccccc4C[C@H]3CO)O[C@]3(C(=O)N(Cc4ccc(N5C(=O)c6cccc7cccc5c67)cc4)c4ccccc43)[C@H]2C)cc1	inactive
C[C@@H]1CN([C@@H](C)CO)C(=O)c2cc(-c3ccc(C#N)cc3)cnc2O[C@H]1CN(C)C(=O)Nc1ccc(C(F)(F)F)cc1	inactive
C=CCC[C@H](Cc1ccc(F)cc1)C(=O)OC[C@H](Cc1c[nH]c2ccccc12)NC(=O)[C@H](CC=C)CC(=O)N(CCO)Cc1ccccc1	inactive
C[C@H](CO)N1C[C@H](C)[C@@H](CN(C)Cc2ccc(-c3ccccc3)cc2)Oc2ccc(NS(=O)(=O)c3ccc(Cl)cc3)cc2C1=O	active
C[C@H](CO)N1C[C@H](C)[C@@H](CN(C)Cc2ccc(C(F)(F)F)cc2)Oc2ccc(NS(=O)(=O)c3ccc(Cl)cc3)cc2C1=O	active
C[C@@H]1CN([C@@H](C)CO)C(=O)c2cc(NC(=O)CCC(F)(F)F)ccc2O[C@H]1CN(C)C(=O)Nc1ccc(C(F)(F)F)cc1	inactive
CN(C)CCCCNC(=O)[C@@H]1C[C@@H]2C(=O)N[C@@H](CCCC[N+](C)(C)C)C(=O)N2[C@@H]1c1ccc(O)cc1	inactive
C[C@@H]1CCCCO[C@@H](CN(C)CC2CCCCC2)[C@@H](C)CN([C@H](C)CO)C(=O)c2cc(NC(=O)c3ccccc3)ccc2O1	active
C[C@@H]1CCCCO[C@@H](CN(C)C(=O)C2CCCCC2)[C@H](C)CN([C@@H](C)CO)C(=O)c2cc(NS(=O)(=O)c3ccccc3)ccc2O1	active
Cc1ccc(S(=O)(=O)Nc2ccc3c(c2)C(=O)N([C@@H](C)CO)C[C@H](C)[C@@H](CN(C)S(=O)(=O)c2ccc(Cl)cc2)OCCCC[C@@H](C)O3)cc1	inactive
Cc1noc(C)c1S(=O)(=O)Nc1cccc2c1O[C@@H](CN(C)S(=O)(=O)c1cccs1)[C@@H](C)CN([C@@H](C)CO)C2=O	inactive
C[C@@H]1CCCCO[C@@H](CN(C)S(=O)(=O)c2cccs2)[C@@H](C)CN([C@@H](C)CO)C(=O)c2cc(NS(=O)(=O)c3ccc(Cl)cc3)ccc2O1	active
[N-]=[N+]=NCc1ccccc1C[C@@]1(C(=O)N2CCCCC2)N=C(c2ccc(OCCCO)cc2)O[C@@H]1c1ccccc1	inactive
Cc1ccc(S(=O)(=O)Nc2ccc3c(c2)C(=O)N([C@H](C)CO)C[C@@H](C)[C@H](CN(C)C(=O)NC(C)C)O3)cc1	inactive
C[C@H]1CN([C@@H](C)CO)C(=O)Cc2cc(NC(=O)C3CCCCC3)ccc2O[C@@H]1CN(C)Cc1ccc(C(F)(F)F)cc1	active
C[C@@H]1CN([C@H](C)CO)C(=O)c2cccc(NC(=O)Nc3ccccc3)c2O[C@@H]1CN(C)CC1CCCCC1	inactive
CN(C)CCN1CCN(C)C2(CCN(S(=O)(=O)C3CC3)CC2)C1=O	inactive

Compound	cytotoxicity call
C[C@@H]1CN([C@H](C)CO)C(=O)c2cc(C#CC3(O)CCCC3)cnc2O[C@H]1CN(C)S(=O)(=O)c1cccc(F)c1	inactive
C=CCC[C@H](Cc1ccc(F)cc1)C(=O)O[C@H](CNC(=O)[C@@H](CC=C)CC(=O)N[C@@H](CO)Cc1ccccc1)c1ccccc1	inactive
CCCN(C)C[C@H]1Oc2cc(C#Cc3ccccc3OC)ccc2S(=O)(=O)N([C@@H](C)CO)C[C@H]1C	inactive
NS(=O)(=O)c1ccc(NC(=O)[C@H]2CCCNC2=O)cc1	inactive
C[C@@H]1CN([C@@H](C)CO)C(=O)Cc2cc(NS(=O)(=O)c3ccc(Cl)cc3)ccc2O[C@@H]1CN(C)Cc1ccc(Oc2ccccc2)cc1	active
C[C@H]1CN([C@@H](C)CO)C(=O)Cc2cc(NC(=O)CCC(F)(F)F)ccc2O[C@H]1CN(C)Cc1ccc(C(=O)Nc2ccccc2N)cc1	active
C[C@H](CO)N1C[C@H](C)[C@H](CN(C)S(=O)(=O)c2cccs2)OCCCC[C@H](C)Oc2ccc(NS(=O)(=O)c3ccc(Cl)cc3)cc2C1=O	inactive
C[C@H]1CN([C@@H](C)CO)C(=O)c2cccc(NC(=O)c3ccc(-c4nccs4)cc3)c2O[C@@H]1CN(C)Cc1ccc2c(c1)OCO2	inactive
COc1ccc([Si](C)(C)[C@H]2[C@H](CCO)O[C@@]3(C(=O)N(Cc4ccc(N(C=O)c5ccccc5)cc4)c4ccccc43)[C@@H]2C)cc1	active
CNC1C(OC2OC(CO)C(N)C(O)C2O)OC2CC(N)C(OC3C(N)CC(N)C(O)C3O)OC2C1O.O=S(=O)(O)O (centres undefined)	inactive
C[C@@H]1CN([C@@H](C)CO)C(=O)Cc2cc(NC(=O)Nc3ccccc3)ccc2O[C@@H]1CN(C)C(=O)Nc1ccc(C(F)(F)F)cc1	inactive
C[C@H]1CN([C@@H](C)CO)C(=O)CCCn2cc(nn2)CO[C@H]1CN(C)S(=O)(=O)c1ccc(-c2ccccc2)cc1	inactive
CN(C)CCN1C(=O)CO[C@H]2CN(C(=O)NCc3cccnc3)C[C@@H]21	inactive
O=c1[nH]c2cc(C(F)(F)F)c(N3CCOCC3)cc2n(CP(=O)(O)O)c1=O	inactive
CC(C)NC(=O)N(C)C[C@@H]1Oc2c(NS(=O)(=O)c3ccc(Cl)cc3)cccc2C(=O)N([C@H](C)CO)C[C@@H]1C	inactive
O=C(NC1Cc2ccccc2C1)[C@@H]1[C@@H](CO)[C@@H]2Cn3c(cccc3=O)[C@@H]2N1C(=O)c1cnccn1	inactive
N#CCNC(=O)Cc1ccccc1	inactive
C[C@H]1CN([C@@H](C)CO)C(=O)Cc2cc(NC(=O)Nc3ccc(F)cc3)ccc2O[C@H]1CN(C)Cc1ccc(C(F)(F)F)cc1	active
COc1ccc([C@H]2CNCCN2)cc1	inactive
C[C@@H]1CCCCO[C@@H](CN(C)Cc2ccc(C(F)(F)F)cc2)[C@@H](C)CN([C@@H](C)CO)C(=O)c2cc(NS(=O)(=O)c3ccc(Cl)cc3)ccc2O1	inactive
COc1ccc(S(=O)(=O)Nc2ccc3c(c2)C(=O)N([C@H](C)CO)C[C@H](C)[C@H](CN(C)C(=O)Nc2ccc(C(F)(F)F)cc2)OCCCC[C@H](C)O3)cc1	inactive
C[C@]12CC3CC(N)(C1)C[C@@](C)(C3)C2	inactive
C[C@@H]1CN([C@@H](C)CO)C(=O)c2cccc(NC(=O)c3ccc(-c4nccs4)cc3)c2O[C@H]1CN(C)S(=O)(=O)c1ccc(Cl)cc1	inactive
